About 83,000 compounds went through this panel and 20% of them were active in at least one assay; those are over-represented in the sample as a whole.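 Single-concentration screen, 48 h exposure, 96-well plates. Endpoint: percent growth. Below 10 = active.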 A number with no mark means an inactive call. Activity calls are given as the source filed them.
How the values were obtained:
Experiment in all cases: NCI-60 one-dose screen, 48 h (100 = growth as untreated, 0 = no growth, -100 = all killed)
Settings in all cases: 10 µM unless noted
HCT-15 colon = test system: HCT-15 colon
HT29 colon = test system: HT29 colon
SNB-75 CNS = test system: SNB-75 CNS
SNB-19 CNS = test system: SNB-19 CNS
U251 CNS = test system: U251 CNS
PC-3 prostate = test system: PC-3 prostate
SK-MEL-5 melanoma = test system: SK-MEL-5 melanoma
UACC-62 melanoma = test system: UACC-62 melanoma
LOX IMVI melanoma = test system: LOX IMVI melanoma
SK-MEL-28 melanoma = test system: SK-MEL-28 melanoma
SK-MEL-2 melanoma = test system: SK-MEL-2 melanoma
EKVX NSCLC = test system: EKVX NSCLC
SN12C renal = test system: SN12C renal
UO-31 renal = test system: UO-31 renal
TK-10 renal = test system: TK-10 renal
ACHN renal = test system: ACHN renal
CAKI-1 renal = test system: CAKI-1 renal
A498 renal = test system: A498 renal
CCRF-CEM leukemia = test system: CCRF-CEM leukemia
MOLT-4 leukemia = test system: MOLT-4 leukemia

SMILES | growth (HCT-15 colon) | growth (HT29 colon) | growth (SNB-75 CNS) | growth (SNB-19 CNS) | growth (U251 CNS) | growth (PC-3 prostate) | growth (SK-MEL-5 melanoma) | growth (UACC-62 melanoma) | growth (LOX IMVI melanoma) | growth (SK-MEL-28 melanoma) | growth (SK-MEL-2 melanoma) | growth (EKVX NSCLC) | growth (SN12C renal) | growth (UO-31 renal) | growth (TK-10 renal) | growth (ACHN renal) | growth (CAKI-1 renal) | growth (A498 renal) | growth (CCRF-CEM leukemia) | growth (MOLT-4 leukemia)
CCCCc1nc(/C=N/Nc2nc(Nc3ccccc3)nc(Nc3ccc(S(N)(=O)=O)cc3)n2)c(Cl)[nH]1 | 103% | 102% | 112% | 30.7% | -1.83% (active) | 83% | 75.2% | 72.8% | 41.1% | 71% | 65.8% | 102% | 93.6% | 85.4% | 112% | 100% | 105% | 89.3% | 12.5% | 41.4%
O=S(=O)(NCCNc1nccc(-n2cnc3ccccc32)n1)c1ccc(Br)cc1 | 95.7% | 97.2% | 74.1% | 101% | 98.6% | 93.8% | 89.1% | 82.8% | 99.1% | 108% | 108% | 83.4% | 91.5% | 79.8% | 103% | 93.6% | 81.5% | 76.3% | 101% | 95.9%
N#Cc1ccccc1Cn1c2nc(=N)c3ccccc3c-2nc2ccccc21 | 41.5% | 15.4% | 93.8% | 65.8% | 70.4% | 56.8% | 32.5% | 56.5% | 51.1% | 90.2% | 87.9% | 49.4% | 61.5% | 51.3% | 102% | 56.4% | 50.9% | 69.7% | – | –
CCN(CC)c1ccc2c(c1)Oc1nc(N)c(C#N)c(N)c1C2Sc1ccc(F)cc1 (stereo unspecified) | -84.8% (active) | -42.4% (active) | -3.74% (active) | -94.9% (active) | -73.4% (active) | -74% (active) | -96.2% (active) | -52.5% (active) | -92.6% (active) | -62% (active) | -61.3% (active) | -85.8% (active) | -77.8% (active) | -99.5% (active) | -33.6% (active) | -91% (active) | -81.9% (active) | -1.93% (active) | -23% (active) | -12.8% (active)
Cn1ccnc1C(=O)/C=C/c1ccc(NC(=O)c2ccc(F)cc2)cc1 | 16.9% | 7.13% (active) | 46.9% | 28.1% | 23.3% | 27.6% | 68.2% | 49.9% | 6.38% (active) | 90.9% | 106% | 42.1% | 25% | 42.3% | 89.5% | 37.6% | 41.4% | 78.1% | 7.06% (active) | 16.6%
CCN1CCN(C(=O)[C@]23CCC(C)(C)C[C@H]2C2=CC[C@@H]4[C@@]5(C)Cc6c([nH]c7ccccc67)C(C)(C)[C@@H]5CC[C@@]4(C)[C@]2(C)CC3)CC1 | 79.6% | 88.3% | 87.3% | 91.9% | 83.1% | 75.3% | 97.3% | 94.8% | 76% | 95.5% | 104% | 90% | 81.7% | 75.8% | 119% | 85% | 65% | 97.5% | 80% | –
COc1cc2nc(Cl)nc(Nc3cccc(C4=Nc5c(N)nc(N)nc5NC(c5ccc(Br)cc5)C4)c3)c2cc1OC (stereo unspecified) | 7.34% (active) | 19.8% | 84.3% | 28.7% | -46.5% (active) | 64.7% | 75.5% | 107% | 27.6% | 99.1% | 94.2% | 97.1% | 99% | 92.9% | 114% | 101% | 90.3% | 90.6% | 10.9% | –
Cc1ccc(S(=O)(=O)NCCNc2nc(Nc3ccc(N4CCN(C)CC4)cc3)nc3ccsc23)cc1 | 29.2% | 63.4% | 67.8% | 104% | 90.8% | 87.9% | 95.9% | 103% | 97.8% | 103% | 115% | 94.9% | 97.4% | 92.4% | 121% | 106% | 74.6% | 110% | 74.3% | 79.1%
COc1cc(-c2nc(SCCC(C)C)nc(NNC(=O)c3ccncc3)c2C#N)cc(OC)c1OC | 78.1% | 42.9% | 27.1% | 66% | 79.7% | 78.6% | 84.4% | 38.1% | 53.4% | 85.8% | 101% | 54.7% | 60.4% | 19.3% | 52.8% | 23% | 37.8% | 41.9% | 95.8% | 68.7%
COc1ccc(NC(=O)Nc2ccc3c(ccn3C(=O)c3cccc(F)c3)c2)cc1 | 71.6% | 64% | 44% | 80.8% | 54.4% | 77.4% | 76.6% | 65.9% | 57% | 87.2% | 94.5% | 88% | 50.7% | 94.1% | 103% | 53.9% | 90.1% | 88.7% | 56.3% | 73.2%
CCNC(=O)N1CCc2cc(OC)c(OCCc3ccc(OC)cc3)cc2C1c1ccc(OC)cc1C (stereo unspecified) | 10.8% | -0.449% (active) | 3.67% (active) | 25.8% | 20.6% | 27.9% | -1.62% (active) | 19.5% | 4% (active) | 46.7% | 19% | 45.5% | 30.2% | 30% | 38.1% | 26.9% | 26.9% | -11.1% (active) | 36.3% | 21.2%
O=C(Nc1nonc1-c1ccccc1)c1ccc(C(F)(F)F)cc1 | 80.6% | 103% | 104% | 62% | 70.1% | 71.7% | 65.6% | 56% | -46.7% (active) | 77.5% | 65.3% | 84.6% | 71.7% | 91.4% | 146% | 82.1% | 85.5% | 95.6% | 50.8% | 69.1%
Cc1cc(C)n(C(=O)c2sc(=S)n(-c3ccccc3)c2N=Nc2c(N)n[nH]c2N)n1 | 108% | 103% | 109% | 105% | 104% | 98.7% | 103% | 98.2% | 101% | 106% | 110% | 102% | 105% | 84.8% | 122% | 102% | 98.9% | 92.8% | 95.5% | 105%
O=[N+]([O-])c1cc(/C=N/Nc2nc(N/N=C/c3ccc(Cl)c([N+](=O)[O-])c3)nc(N3CCCCC3)n2)ccc1Cl | 49.7% | 7.43% (active) | 136% | 72.6% | 18.5% | 53.4% | 77.8% | 43.1% | 66% | 62.2% | 80.7% | 78% | 72.3% | 47.5% | 93.8% | 35.2% | 72.4% | 108% | 61.3% | 42.3%
Cn1ccnc1C(=O)/C=C/C=C/c1ccc(C(=O)Nc2ccc(F)cc2)cc1 | -36.8% (active) | 0.045% (active) | 51.7% | 39.6% | -1.47% (active) | 41.8% | 30.4% | 32.8% | -65.7% (active) | 39.7% | 90.8% | 33.4% | 1.94% (active) | 44.3% | 61.2% | 21.9% | 37.2% | 62% | 10.3% | 12.3%
O=C(NNc1nc2cc(F)ccc2n2cccc12)c1ccncn1 | 25.8% | 28.3% | -2.99% (active) | 25.1% | 12.9% | 35.6% | -22.1% (active) | 4.91% (active) | 7.82% (active) | 23.5% | 26.4% | 11.2% | 21.3% | 18.6% | 31.7% | 13.3% | 16.5% | 14.6% | 8.88% (active) | 11.7%

Reference: PubChem BioAssay (NCI)
